According to PubChem BioAssay AID624273 (Broad Institute, 2012):
Among all 1,000 compounds or so, about 230 (23%) were called active. Another 1% or so got no clear call; they are omitted. How the calls were made is not given here. This is one part of the list. Entries with a potency or affinity are not part of this list.

Target: Long-chain-fatty-acid--AMP ligase FadD28 (Mycobacterium tuberculosis (strain ATCC 25618 / H37Rv)) (UniProt P9WQ59)
Assay: inhibitors of FadD28 bisubstrate probe binding, dose response, biochemical, fluorescence polarization, cherry-pick (AID 624273)
Conditions: series mostly up to 50 µM

Long-chain-fatty-acid--AMP ligase FadD28 (Mycobacterium tuberculosis (strain ATCC 25618 / H37Rv)), sequence (P9WQ59 whole entry, looked up): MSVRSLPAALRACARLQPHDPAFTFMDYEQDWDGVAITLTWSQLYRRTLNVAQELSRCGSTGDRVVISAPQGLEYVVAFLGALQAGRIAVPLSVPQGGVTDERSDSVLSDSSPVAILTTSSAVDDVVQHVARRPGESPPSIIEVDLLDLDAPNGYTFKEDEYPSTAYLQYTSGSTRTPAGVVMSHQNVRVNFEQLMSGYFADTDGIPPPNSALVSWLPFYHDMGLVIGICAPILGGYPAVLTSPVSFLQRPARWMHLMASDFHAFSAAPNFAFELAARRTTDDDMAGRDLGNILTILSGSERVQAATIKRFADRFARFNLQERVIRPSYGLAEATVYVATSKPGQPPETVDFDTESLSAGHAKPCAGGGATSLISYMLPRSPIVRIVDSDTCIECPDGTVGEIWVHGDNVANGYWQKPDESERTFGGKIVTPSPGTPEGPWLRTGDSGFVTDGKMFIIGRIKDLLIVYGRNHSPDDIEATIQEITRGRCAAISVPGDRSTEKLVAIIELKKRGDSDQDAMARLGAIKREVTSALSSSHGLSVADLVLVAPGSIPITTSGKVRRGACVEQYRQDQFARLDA

Row | SMILES | outcome
1 | Cc1nn(C(=O)c2ccco2)c(C)c1Br | inactive
2 | Cc1cc(NC(=O)Nc2cccc3ccccc23)no1 | inactive
3 | COc1ccc2nc(-c3ccc(F)cc3)sc2c1 | inactive
4 | Cc1ccc(C(=O)NN2C(=O)/C(=C/c3cccn3C)SC2=S)cc1 | inactive
5 | O=C(NC(=S)NCc1nc2ccccc2[nH]1)c1ccccc1F | inactive
6 | C=CCSc1nc(=O)n2cccc(C)c2n1 | inactive
7 | c1ccc(-c2cnn3c(-c4ccccc4)c(-c4ccccc4)nc3n2)cc1 | inactive
8 | O=C(COc1ccccc1-c1ccccc1)NCc1cccc(Cl)c1 | inactive
9 | COc1ccc(CNCCc2ccc3c(c2)OCO3)cc1Br | inactive
10 | CC(C)(C)c1ccc(NC(=O)C(=O)C2C(=O)Nc3ccccc32)cc1 (centres undefined) | inactive
11 | CC(C)c1ccc(NC(=O)CCCC(=O)NCCc2ccccc2)cc1 | inactive
12 | COC(=O)c1c(N(S(C)(=O)=O)S(C)(=O)=O)sc2c1CCN(c1ncc(C(F)(F)F)cc1Cl)C2 | inactive
13 | CCOC(=O)C1=C(C)OC(N)=C(C#N)C1c1cc(F)ccc1F (centres undefined) | inactive
14 | Cc1cc(C)n2nc3nc(N4CCCC4)nc(-c4ccccc4)c3c2n1 | inactive
15 | CC(=O)NN1C(=O)/C(=C\c2ccc(Br)o2)SC1=S | inactive
16 | O=C(CSc1nc2ccsc2c(=O)n1Cc1ccc(C(=O)O)cc1)NCc1ccco1 | inactive
17 | Cc1nn(CCc2nn[nH]n2)c2nc(-c3ccc(C4CCCCC4)cc3)cc(C(F)(F)F)c12 | inactive
18 | O=C(CSc1nc2ccccc2[nH]1)NC1CCCc2ccccc21 (centres undefined) | inactive
19 | CCOC(=O)c1[nH]nc2c1C(=O)N(CC)C2=O | inactive
20 | Cc1cc(-n2c(C)cc(C(=O)COc3ccc(F)c(F)c3)c2C)no1 | inactive
21 | COc1ccc(OCC(=O)NNC(=O)C(=O)N2CCCC2)cc1 | inactive
22 | COc1ccc(S(=O)(=O)N(C)C[C@H]2Oc3ccc(NC(=O)Nc4ccc5c(c4)OCO5)cc3C(=O)N([C@H](C)CO)C[C@@H]2C)cc1 | inactive
23 | O=C(CSc1nnc(CNC(=O)C23CC4CC(CC(C4)C2)C3)n1-c1ccccc1)Nc1ccc(F)cc1 | inactive

Row | SMILES | outcome
24 | CCCCCCCCCCCCC(=O)CCCCC(=O)O | inactive
25 | COc1ccc(OC)c(NC(=O)c2nnn(CCc3ccccc3)c2N)c1 | inactive
26 | COc1ccc(CN2CCC(C(=O)Nc3ccc(Oc4cccnc4)cc3)CC2)c(C)c1C | inactive
27 | O=C(Nc1ccc(Cc2ccncc2)cc1)C1CCC(N2C(=O)C3C4C=CC(C4)C3C2=O)CC1 (centres undefined) | inactive
28 | COc1ccc(N2CC(C(=O)Nc3cccnc3)CC2=O)cc1 (centres undefined) | inactive
29 | O=C(COc1ccccc1)Nc1ccc(CN2CCCCC2)cc1 | inactive
30 | COc1ccc(N(CC(=O)NC2CCCCC2)C(=O)CCC(=O)Nc2nc(C)cs2)cc1 | inactive
31 | CCOC(=O)CSc1nc(C)c2ccccc2n1 | inactive
32 | CCOC(=O)c1ccc(NS(=O)(=O)c2ccc3c(c2)NC(=O)CCS3)cc1 | inactive
33 | CCOC(=O)c1ccc(Nc2cc(C)nc(-c3ccccc3O)n2)cc1 | inactive
34 | COc1cc2[nH]c(Cl)c([N+](=O)[O-])c2cc1OC | inactive
35 | CCC1CCC(C(=O)NNC(=O)c2cc(-c3ccco3)[nH]n2)CC1 (centres undefined) | inactive
36 | CCOC(=O)C1CCCN(C(=O)C2c3ccccc3Oc3ccccc32)C1 (centres undefined) | inactive
37 | CCOC(=O)C1CCCN(C(=O)c2cc(Nc3ccc(OC)c(OC)c3)nc3ccccc23)C1 (centres undefined) | inactive
38 | CCCCc1c(O)nc(SCC(=O)N2CCOCC2)n(-c2ccc(OC)cc2)c1=O | inactive
39 | CCOc1ccc(-c2nnc(SCC(=O)N3CCCC3)o2)cc1 | inactive
40 | Cn1c(=O)c2c(ncn2Cc2ccc(Cl)cc2)n(C)c1=O | inactive
41 | COc1ccc2c(C)cc(SCC(=O)N(C)C3CCS(=O)(=O)C3)nc2c1 (centres undefined) | inactive
42 | Cc1ccccc1Nc1ccc([N+](=O)[O-])cn1 | inactive
43 | O=C(COC(=O)c1ccccc1NC(=O)c1ccco1)Nc1ncc(Cl)cc1Cl | inactive
44 | Cn1ccc(C(=O)NC(=S)Nc2ccc([N+](=O)[O-])cc2O)n1 | inactive
45 | COc1ccc(C(=O)NNC(=O)C(=O)N2CCCCC2)cc1OC | inactive
46 | Cc1ccccc1CS(=O)(=O)Cc1ccc(C(=O)NCc2ccco2)o1 | inactive

Row | SMILES | outcome
47 | O=C(NCc1n[nH]c(=S)n1-c1ccccc1)c1ccco1 | inactive
48 | COc1cccc(C(=O)NCc2ccccc2OC)c1 | inactive
49 | CC(=O)c1cccc(NC(=O)COC(=O)c2ccccc2C)c1 | inactive
50 | COc1cccc(NCc2cc(=O)oc3cc(-c4ccccc4)c(O)cc23)c1 | inactive
51 | O=C(Cn1c(=O)oc2ccccc21)Nc1cccc(Cl)c1 | inactive
52 | COc1ccc(C(=O)COC(=O)CNS(=O)(=O)c2ccc(C)cc2)cc1 | inactive
53 | COc1ccccc1NC(=O)Nc1cccc(C)n1 | inactive
54 | COC(=O)c1cc2oc(C)cc2n1CC(=O)N(C)c1ccccc1 | inactive
55 | CCOC(=O)Cn1cc(C(=O)c2ccco2)c2ccccc21 | inactive
56 | COc1ccc(-c2cc(C)no2)cc1S(=O)(=O)N(C)c1cccc(C)c1 | inactive
57 | COc1ccccc1C(=O)COC(=O)c1nc2nc(C)cc(C)n2n1 | inactive
58 | CCCSC1=N/C(=C\C=C\c2ccco2)C(=O)S1 | inactive
59 | CC(C)(C)NC(=O)Cn1nnc(-c2ccccc2Cl)n1 | inactive
60 | COc1cccc(NC(=O)Cn2nnc(C(=O)Nc3ccccc3)c2N)c1 | inactive
61 | COc1ccc(OC)c(NC(=O)NNC(=O)c2cc3occc3[nH]2)c1 | inactive
62 | COc1ccc(CC(=O)OCC(=O)NC(=O)NC23CC4CC(CC(C4)C2)C3)cc1 | inactive
63 | Cc1ccc(NC(=O)CN(C)C(=O)c2cc(-c3ccco3)nc3ccccc23)cc1 | inactive
64 | CCc1nc(C)cn1S(=O)(=O)c1cc(C)c(OC)c(C)c1C | inactive
65 | COc1cc(/C=N/NC(=O)Cn2nc([N+](=O)[O-])cc2C)cc(Br)c1OCc1ccccc1 | inactive
66 | COc1cccc(OCCn2cc(/C=N/NC(=O)c3ccncc3)c3ccccc32)c1 | inactive
67 | Cc1cccc(OCC(=O)N2CCN(C(=O)Cc3ccccc3)CC2)c1 | inactive
68 | COc1ccc2c(c1OC)C(=O)N1C2SC(C)(C)[C@H]1C(=O)NCCCOC(C)C (some centres undefined) | inactive
69 | Cc1cccc(-n2c(O)c(C=NCCCN3CCOCC3)c3ccccc3c2=O)c1 | inactive
